Laboratory results reported in PubChem BioAssay (EPA / NIEHS).
“And” between values parts separate entries of the source, which are not always exact repeats. Identical values can stand only once. Some compounds were tested as several samples or in several runs, with calls that do not always agree. The source made the active and inactive calls. Rule for the calls: active = hit-call score of the fitted dose curve at least 0.9, where 1 is the maximum; inactive = score below 0.9.

What was measured:
[1] = read-out: Decorin, DCN (gene 1634); assay: BSK_MyoF_Decorin: BioMAP Diversity Plus: MyoF Assay for Decorin Biomarker Activity (AID 2284265); conditions: primary human lung fibroblasts
Procedure, shortened: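 Human lung fibroblasts in the MyoF system were exposed to compound for 24 h, after which decorin was quantified by ELISA. Activity was fitted in the positive direction relative to DMSO negative control.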

[2] = read-out: KRT18 (gene 3875); assay: BSK_BF4T_Keratin818: BioMAP Diversity Plus: BF4T Assay for Keratin 818 Biomarker Activity (AID 2284266); conditions: primary human bronchial epithelial cells with fibroblasts
Procedure, shortened: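 Co-culture of human bronchial epithelial cells and dermal fibroblasts, chemical exposure 24 h. Keratin 8/18 measured by ELISA; positive-direction fit vs DMSO. SRB total protein run in parallel cultures for cytotoxicity.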

[3] = BSK_MyoF_SRB: Viability Assessment in the BioMAP Diversity Plus: MyoF Assay (AID 2284267); conditions: primary human lung fibroblasts;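 note: total protein by SRB absorbance in parallel cultures as cytotoxicity measure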
Procedure, shortened: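 Human lung fibroblasts dosed with chemical and assessed 24 h later for overt cytotoxicity in parallel cultures. Total protein quantified by sulforhodamine B staining (0.1% SRB after 10% TCA fixation), read at 560 nm, analysed in positive direction versus DMSO baseline.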

[4] = read-out: Matrix Metallopeptidase 1 (MMP1), MMP1 (gene 4312); assay: BSK_MyoF_MMP1: BioMAP Diversity Plus: MyoF Assay for Matrix Metallopeptidase 1 (MMP1) Biomarker Activity (AID 2284268); conditions: primary human lung fibroblasts
Procedure, shortened: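 ELISA readout of MMP1 in primary human lung fibroblast cultures, 24 h post-dosing. Gain of signal versus DMSO vehicle control defines activity. Parallel SRB staining (0.1% after 10% TCA fixation, 560 nm) flags overt cytotoxicity.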

[5] = read-out: Matrix Metallopeptidase 1 (MMP1), MMP1 (gene 4312); assay: BSK_BF4T_MMP1: BioMAP Diversity Plus: BF4T Assay for Matrix Metallopeptidase 1 (MMP1) Biomarker Activity (AID 2284270); conditions: primary human bronchial epithelial cells with fibroblasts
Procedure, shortened: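 Co-culture of human bronchial epithelial cells and dermal fibroblasts; MMP-1 levels measured by ELISA 24 hours after chemical dosing, relative to DMSO. Cytotoxicity checked in parallel cultures by SRB total-protein staining.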

[6] = read-out: Matrix Metallopeptidase 3 (MMP3), MMP3 (gene 4314); assay: BSK_BF4T_MMP3: BioMAP Diversity Plus: BF4T Assay for Matrix Metallopeptidase 3 (MMP3) Biomarker Activity (AID 2284271); conditions: primary human bronchial epithelial cells with fibroblasts
Procedure, shortened: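 Co-culture of human bronchial epithelial cells and dermal fibroblasts dosed 24 h; MMP-3 measured by ELISA, positive-direction fit versus DMSO. Cytotoxicity tracked by SRB total-protein staining (560 nm) in parallel cultures.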

[7] = read-out: Tissue plasminogen activator (tPA), PLAT (gene 5327); assay: BSK_BF4T_tPA: BioMAP Diversity Plus: BF4T Assay for Tissue plasminogen activator (tPA) Biomarker Activity (AID 2284272); conditions: primary human bronchial epithelial cells with fibroblasts
Procedure, shortened: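 tPA level quantified by ELISA at 24 h post-treatment in bronchial epithelial/dermal fibroblast co-cultures, gain of signal scored against DMSO baseline. Parallel cultures stained with 0.1% SRB (560 nm) to flag overt cytotoxicity.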

[8] = read-out: Plasminogen Activator Inhibitor-1 (PAI1), SERPINE1 (gene 5054); assay: BSK_BF4T_PAI1: BioMAP Diversity Plus: BF4T Assay for Plasminogen Activator Inhibitor-1 (PAI1) Biomarker Activity (AID 2284273); conditions: primary human bronchial epithelial cells with fibroblasts
Procedure, shortened: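 Co-culture of human bronchial epithelial cells and dermal fibroblasts exposed to compound for 24 h. PAI-1 measured by ELISA; activity fitted in positive direction versus DMSO. Parallel SRB staining assessed overt cytotoxicity.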

[9] = BSK_BF4T_SRB: Viability Assessment in the BioMAP Diversity Plus: BF4T Assay (AID 2284274); conditions: primary human bronchial epithelial cells with fibroblasts;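 for AC50: total cell protein by sulforhodamine B staining as a cytotoxicity measure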
Procedure, shortened: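 Co-culture of human bronchial epithelial cells and dermal fibroblasts (BioMAP BF4T) exposed 24 h. Total protein by sulforhodamine B staining (0.1% SRB after 10% TCA fixation, 560 nm) in parallel cultures; fitted vs DMSO.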

[10] = read-out: TIMP metallopeptidase inhibitor 1 (TIMP1), TIMP1 (gene 7076); assay: BSK_MyoF_TIMP1: BioMAP Diversity Plus: MyoF Assay for TIMP metallopeptidase inhibitor 1 (TIMP1) Biomarker Activity (AID 2284269); conditions: primary human lung fibroblasts
Procedure, shortened: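 ELISA quantified TIMP-1 levels after 24 h dosing of primary human lung fibroblasts, with DMSO as baseline. Parallel SRB total protein staining (0.1% SRB after TCA fixation, 560 nm) flagged overt cytotoxicity.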

SMILES: O=C(O)C(F)(F)C(F)(F)C(F)(F)C(F)(F)C(F)(F)C(F)(F)C(F)(F)C(F)(F)Cl
- AC50 [1]: 21.3 µM (active)
- outcome [1]: inactive
- AC50 [2]: 45 µM (active) and 49.7 µM (active)
- AC50 [3]: 30.9 µM (active) and 35.5 µM (active)
- AC50 [4]: 51.5 µM (active)
- outcome [4]: inactive
- AC50 [5]: 48.7 µM (active) and 55 µM (active)
- AC50 [6]: 52.7 µM (active) and 55.1 µM (active)
- AC50 [7]: 10.7 µM (active) and 5.95 µM (active)
- AC50 [8]: 44.8 µM (active) and 42.7 µM (active)
- AC50 [9]: 36.9 µM (active) and 39.9 µM (active)

SMILES: O=C(Cl)C(F)(F)C(F)(F)C(F)(F)C(F)(F)C(F)(F)C(F)(F)C(F)(F)C(F)(F)F
- outcome [1]: inactive
- AC50 [2]: 44.5 µM (active) and 46.1 µM (active) and 44.3 µM (active)
- AC50 [3]: 26 µM (active) and 21.7 µM (active) and 20.3 µM (active)
- outcome [4]: inactive
- outcome [10]: inactive
- AC50 [5]: 55.2 µM (active)
- outcome [5]: inactive
- outcome [6]: inactive
- outcome [8]: inactive
- AC50 [9]: 30 µM (active) and 50.1 µM (active)
- outcome [9]: inactive

SMILES: OCCCC(F)(F)C(F)(F)C(F)(F)C(F)(F)C(F)(F)C(F)(F)C(F)(F)F
- AC50 [1]: 51.2 µM (active) and 52.2 µM (active)
- AC50 [2]: 23.7 µM (active) and 47.1 µM (active)
- AC50 [3]: 44.8 µM (active) and 56.2 µM (active)
- AC50 [4]: 48 µM (active)
- outcome [4]: inactive
- AC50 [5]: 46.8 µM (active)
- outcome [5]: inactive
- AC50 [6]: 57.5 µM (active) and 32.4 µM (active)
- AC50 [8]: 47.5 µM (active) and 39.4 µM (active)
- AC50 [9]: 51 µM (active) and 53.6 µM (active)

SMILES: C=C(C)C(=O)OCC(F)(F)C(F)(F)C(F)(F)C(F)(F)C(F)(F)C(F)(F)C(F)(F)F
- outcome [1]: inactive
- outcome [2]: inactive
- outcome [3]: inactive
- outcome [4]: inactive
- outcome [5]: inactive
- outcome [6]: inactive
- outcome [7]: inactive
- outcome [8]: inactive
- outcome [9]: inactive

SMILES: O=S(=O)(OCC(F)F)C(F)(F)F
- outcome [1]: inactive
- outcome [2]: inactive
- outcome [3]: inactive
- outcome [4]: inactive
- outcome [10]: inactive
- outcome [5]: inactive
- outcome [6]: inactive
- outcome [8]: inactive
- outcome [9]: inactive

SMILES: FC(F)(F)C(F)(F)C(F)(F)C(F)(F)CCI
- outcome [1]: inactive
- outcome [2]: inactive
- outcome [3]: inactive
- outcome [4]: inactive
- outcome [10]: inactive
- outcome [5]: inactive
- AC50 [6]: 8.85 µM (active)
- outcome [6]: inactive
- outcome [8]: inactive
- outcome [9]: inactive

SMILES: OCCCC(F)(F)C(F)(F)C(F)(F)F
- outcome [1]: inactive
- outcome [2]: inactive
- outcome [3]: inactive
- outcome [4]: inactive
- outcome [5]: inactive
- outcome [6]: inactive
- outcome [7]: inactive
- outcome [8]: inactive
- outcome [9]: inactive

SMILES: O=C(O)C(F)(F)C(F)(F)C(F)(F)F
- outcome [1]: inactive
- outcome [2]: inactive
- outcome [3]: inactive
- outcome [4]: inactive
- outcome [10]: inactive
- outcome [5]: inactive
- outcome [6]: inactive
- outcome [8]: inactive
- outcome [9]: inactive

SMILES: OCC(F)(F)C(F)(F)C(F)(F)C(F)(F)C(F)(F)C(F)(F)F
- outcome [1]: inactive
- outcome [2]: inactive
- AC50 [3]: 49.5 µM (active)
- outcome [3]: inactive
- AC50 [4]: 47.9 µM (active)
- outcome [4]: inactive
- outcome [5]: inactive
- outcome [6]: inactive
- outcome [7]: inactive
- outcome [8]: inactive
- outcome [9]: inactive

SMILES: CCO[Si](CCC(F)(F)C(F)(F)C(F)(F)C(F)(F)C(F)(F)C(F)(F)F)(OCC)OCC
- outcome [1]: inactive
- outcome [2]: inactive
- outcome [3]: inactive
- outcome [4]: inactive
- outcome [10]: inactive
- outcome [5]: inactive
- outcome [6]: inactive
- outcome [8]: inactive
- outcome [9]: inactive

SMILES: C=CC(=O)OCC(F)(F)C(F)(F)C(F)(F)C(F)(F)COC(=O)C=C
- AC50 [1]: 15.7 µM (active) and 17 µM (active)
- outcome [2]: inactive
- AC50 [3]: 17.1 µM (active) and 18.2 µM (active)
- outcome [4]: inactive
- AC50 [10]: 14.1 µM (active) and 18.7 µM (active)
- outcome [5]: inactive
- AC50 [6]: 55.4 µM (active) and 6.99 µM (active)
- outcome [8]: inactive
- outcome [9]: inactive

SMILES: NC(=O)C(F)(F)C(F)(F)C(F)(F)C(F)(F)F
- outcome [1]: inactive
- outcome [2]: inactive
- outcome [3]: inactive
- outcome [4]: inactive
- outcome [10]: inactive
- outcome [5]: inactive
- outcome [6]: inactive
- outcome [7]: inactive
- outcome [8]: inactive
- outcome [9]: inactive

SMILES: FC(F)(I)C(F)(F)C(F)(F)C(F)(F)I
- AC50 [1]: 45.8 µM (active) and 45.9 µM (active) and 54.5 µM (active)
- AC50 [2]: 46.6 µM (active) and 47.8 µM (active) and 47.4 µM (active)
- AC50 [3]: 46.5 µM (active) and 53 µM (active) and 53.4 µM (active)
- AC50 [4]: 52 µM (active) and 48.5 µM (active)
- outcome [4]: inactive
- AC50 [5]: 51.2 µM (active) and 48.6 µM (active) and 50.2 µM (active)
- AC50 [6]: 49.7 µM (active) and 50.4 µM (active) and 51.2 µM (active)
- AC50 [8]: 45.8 µM (active) and 47.3 µM (active)
- outcome [8]: inactive
- AC50 [9]: 51.3 µM (active) and 50.7 µM (active) and 46.5 µM (active)

SMILES: O=C(O)C(F)(OC(F)(F)C(F)(OC(F)(F)C(F)(OC(F)(F)C(F)(F)C(F)(F)F)C(F)(F)F)C(F)(F)F)C(F)(F)F (configuration not stated)
- outcome [1]: inactive
- outcome [2]: inactive
- outcome [3]: inactive
- outcome [4]: inactive
- outcome [10]: inactive
- outcome [5]: inactive
- outcome [6]: inactive
- outcome [7]: inactive
- outcome [8]: inactive
- outcome [9]: inactive
